Experimental findings from PubChem BioAssay (EPA / NIEHS) are described below.

Common to all, as to settings: mRNA level, 48 h; actives raise or lower the signal
Read-out in assay [1]: cysteine-aspartic acid protease (CASP8), CASP8 (gene 841)
As to the kind of experiment: LTEA_HepaRG_CASP8: Life Technologies and Expression Analysis (LTEA) Assay for cysteine-aspartic acid protease (CASP8) using HepaRG (AID 2283480). In short, it runs like this: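 Concentration-response in duplicate up to 100 uM (half-log steps, 0.5% DMSO) on differentiated HepaRG cultures for 48 h. Expression change of CASP8 mRNA is determined by TaqMan qRT-PCR with housekeeping-gene normalization.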

Read-out in assay [2]: Cytochrome P450 (CYP2B6), CYP2B6 (gene 1555)
In words: LTEA_HepaRG_CYP2B6: Life Technologies and Expression Analysis (LTEA) Assay for Cytochrome P450 (CYP2B6) using HepaRG (AID 2283481). The procedure, abridged:
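Using 48 h treatment of HepaRG cells in serum-free induction medium, concentrations spanned half-log steps from 100 uM in 0.5% DMSO vehicle. CYP2B6 mRNA induction or loss is scored by qRT-PCR against DMSO.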

Read-out in assay [3]: Cytochrome P450 2C19 (Homo sapiens) (UniProt P33261)
As to the kind of experiment: LTEA_HepaRG_CYP2C19: Life Technologies and Expression Analysis (LTEA) Assay for CYP2C19 using HepaRG (AID 2283482). The procedure, abridged:
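Human HepaRG liver cells received test chemicals for 48 h (highest 100 uM, half-log dilutions in 0.5% DMSO). CYP2C19 mRNA induction or loss is read by multiplexed qRT-PCR and fitted in both directions versus vehicle.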

Read-out in assay [4]: CYP2C8 (gene 1558)
In words: LTEA_HepaRG_CYP2C8: Life Technologies and Expression Analysis (LTEA) Assay for CYP2C8 using HepaRG (AID 2283483). The procedure, abridged: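 This is a transcriptional endpoint in HepaRG cultures: 48 h exposure, highest concentration 100 uM. CYP2C8 mRNA is quantified by TaqMan qRT-PCR.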

Read-out in assay [5]: CYP2C9 (gene 1559)
In words: LTEA_HepaRG_CYP2C9: Life Technologies and Expression Analysis (LTEA) Assay for CYP2C9 using HepaRG (AID 2283484). In short, it runs like this: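 Eight-point concentration-response (highest 100 uM, half-log dilutions) in HepaRG cells for 48 h; CYP2C9 expression by qRT-PCR normalized to ACTB, GAPDH, POLR2A. Bidirectional fit, DMSO baseline.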

Read-out in assay [6]: CYP2E1 (gene 1571)
In words: LTEA_HepaRG_CYP2E1: Life Technologies and Expression Analysis (LTEA) Assay for CYP2E1 using HepaRG (AID 2283485). The procedure, abridged:
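Readout is qRT-PCR of CYP2E1 mRNA, normalized to three housekeeping genes and fitted bidirectionally against 0.5% DMSO. HepaRG cells were dosed 48 h at eight concentrations, highest 100 uM with half-log dilutions.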

Read-out in assay [7]: CYP4A11 (gene 1579)
In words: LTEA_HepaRG_CYP4A11: Life Technologies and Expression Analysis (LTEA) Assay for CYP4A11 using HepaRG (AID 2283486). In short, it runs like this: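 Readout is CYP4A11 mRNA induction or suppression (qRT-PCR, ACTB/GAPDH/POLR2A normalization) in human HepaRG cells after 48 h chemical treatment, concentrations to 100 uM in 0.5% DMSO, fitted bidirectionally against vehicle.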

Read-out in assay [8]: Cytochrome P450 3A4 (Homo sapiens) (UniProt P08684)
As to the kind of experiment: LTEA_HepaRG_CYP3A4: Life Technologies and Expression Analysis (LTEA) Assay for CYP3A4 using HepaRG (AID 2283487). The procedure, abridged:
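In a human hepatic line (HepaRG), duplicate wells were treated 48 h with up to 100 uM chemical in half-log dilutions. Endpoint: CYP3A4 mRNA induction or loss relative to 0.5% DMSO vehicle, by qRT-PCR.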

Read-out in assay [9]: DNA damage-inducible transcript 3 (DDIT3), DDIT3 (gene 1649)
As to the kind of experiment: LTEA_HepaRG_DDIT3: Life Technologies and Expression Analysis (LTEA) Assay for DNA damage-inducible transcript 3 (DDIT3) using HepaRG (AID 2283488). In short, it runs like this: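 Cells are human HepaRG liver cells treated for 48 h with eight half-log concentrations up to 100 uM in 0.5% DMSO. Transcript levels come from qRT-PCR normalized to three housekeeping genes, with activity fitted in both directions relative to vehicle.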

Read-out in assay [10]: Pro-epidermal growth factor (Homo sapiens) (UniProt P01133)
In words: LTEA_HepaRG_EGF: Life Technologies and Expression Analysis (LTEA) Assay for Epidermal growth factor (EGF) using HepaRG (AID 2283489). The procedure, abridged: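 EGF expression changes in human HepaRG cells are scored by bidirectional fitting relative to 0.5% DMSO controls. Chemicals are tested at eight half-log concentrations up to 100 uM for 48 h in serum-free induction medium.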

Read-out in assay [11]: Early growth response protein 1 (EGR1) transcription factor, EGR1 (gene 1958)
As to the kind of experiment: LTEA_HepaRG_EGR1: Life Technologies and Expression Analysis (LTEA) Assay for Early growth response protein 1 (EGR1) transcription factor using HepaRG (AID 2283490). The procedure, abridged: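 EGR1 expression change in human HepaRG after 48 h chemical exposure, assessed by housekeeping-normalized qRT-PCR; concentration-response up to 100 uM, fitted in both directions against DMSO controls.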

Read-out in assay [12]: Ezrin (EZR), EZR (gene 7430)
As to the kind of experiment: LTEA_HepaRG_EZR: Life Technologies and Expression Analysis (LTEA) Assay for Ezrin (EZR) using HepaRG (AID 2283491). In short, it runs like this: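 Gain or loss of EZR mRNA is scored relative to 0.5% DMSO in human HepaRG cultures treated 48 h with test chemicals in duplicate, eight half-log concentrations from 100 uM.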

Read-out in assay [13]: Cytochrome P450 3A7 (Homo sapiens) (UniProt P24462)
In words: LTEA_HepaRG_CYP3A7: Life Technologies and Expression Analysis (LTEA) Assay for CYP3A7 using HepaRG (AID 2283492). In short, it runs like this: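 Cells were thawed, plated, cultured 48 h, then treated for a further 48 h with chemicals (eight-point half-log series from 100 uM, 0.5% DMSO). RNA was isolated and CYP3A7 expression quantified by qRT-PCR normalised to ACTB, GAPDH and POLR2A.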

Read-out in assay [14]: CYP3A5 (gene 1577)
As to the kind of experiment: LTEA_HepaRG_CYP3A5: Life Technologies and Expression Analysis (LTEA) Assay for CYP3A5 using HepaRG (AID 2283493). The procedure, abridged:
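Human HepaRG hepatic cells receive 48 h chemical treatment at eight concentrations (half-log steps from 100 uM) in 0.5% DMSO. Expression of CYP3A5 is quantified by Fluidigm qRT-PCR and normalized to three reference genes.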

Read-out in assay [15]: Fatty Acid-Binding Protein 1 (FABP1), FABP1 (gene 2168)
As to the kind of experiment: LTEA_HepaRG_FABP1: Life Technologies and Expression Analysis (LTEA) Assay for Fatty Acid-Binding Protein 1 (FABP1) using HepaRG (AID 2283494). In short, it runs like this:
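Values reflect bidirectional concentration-response fitting of FABP1 mRNA change against 0.5% DMSO controls. Human HepaRG cultures received eight half-log doses (top 100 uM) for 48 h; expression quantified by TaqMan qRT-PCR with housekeeping-gene normalization.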

Read-out in assay [16]: Cytochrome P450 7A1 (Homo sapiens) (UniProt P22680)
As to the kind of experiment: LTEA_HepaRG_CYP7A1: Life Technologies and Expression Analysis (LTEA) Assay for Cytochrome P450 7A1 (CYP7A1) using HepaRG (AID 2283496). The procedure, abridged: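 HepaRG, 48 h exposure, 8-pt half-log series from 100 uM, 0.5% DMSO vehicle, duplicates. Readout: TaqMan qRT-PCR mRNA vs three housekeeping genes; bidirectional curve fit against DMSO baseline.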

Read-out in assay [17]: Glutathione S-Transferase (GSTA2), GSTA2 (gene 2939)
In words: LTEA_HepaRG_GSTA2: Life Technologies and Expression Analysis (LTEA) Assay for Glutathione S-Transferase (GSTA2) using HepaRG (AID 2283497). The procedure, abridged:
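Oxidative-stress marker GSTA2 is quantified by TaqMan qRT-PCR in HepaRG cultures treated 48 h across an eight-point range to 100 uM. Expression is normalized to endogenous controls and compared with 0.5% DMSO vehicle.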

Read-out in assay [18]: Glutamate-cysteine ligase catalytic (GCLC), GCLC (gene 2729)
In words: LTEA_HepaRG_GCLC: Life Technologies and Expression Analysis (LTEA) Assay for Glutamate-cysteine ligase catalytic (GCLC) using HepaRG (AID 2283498). The procedure, abridged: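 Oxidative-stress marker GCLC is measured as mRNA change in human HepaRG liver cells after 48 h chemical treatment in 0.5% DMSO, eight concentrations from 100 uM. Activity is fitted bidirectionally against vehicle.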

Read-out in assay [19]: growth arrest and DNA damage 45 (GADD45G), GADD45G (gene 10912)
As to the kind of experiment: LTEA_HepaRG_GADD45G: Life Technologies and Expression Analysis (LTEA) Assay for growth arrest and DNA damage 45 (GADD45G) using HepaRG (AID 2283499). In short, it runs like this:
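Human hepatic HepaRG line treated 48 h with chemicals (eight concentrations, half-log steps from 100 uM); transcript induction or repression of GADD45G scored by qRT-PCR versus DMSO vehicle.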

Read-out in assay [20]: Glutathione S-transferase M3 (GSTM3), GSTM3 (gene 2947)
As to the kind of experiment: LTEA_HepaRG_GSTM3: Life Technologies and Expression Analysis (LTEA) Assay for Glutathione S-transferase M3 (GSTM3) using HepaRG (AID 2283501). The procedure, abridged:
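Changes in GSTM3 expression, an oxidative-stress marker, were scored by bidirectional curve fitting against 0.5% DMSO vehicle. Human HepaRG cultures received chemicals for 48 h in duplicate, highest concentration 100 uM with half-log dilutions.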

Structures are written as SMILES. Calls of active or inactive are those of the source. Rule for the calls: active = hit-call score of the fitted dose curve at least 0.9, where 1 is the maximum; inactive = score below 0.9.

Cytochrome P450 2C19 (Homo sapiens), sequence (P33261 whole entry, looked up): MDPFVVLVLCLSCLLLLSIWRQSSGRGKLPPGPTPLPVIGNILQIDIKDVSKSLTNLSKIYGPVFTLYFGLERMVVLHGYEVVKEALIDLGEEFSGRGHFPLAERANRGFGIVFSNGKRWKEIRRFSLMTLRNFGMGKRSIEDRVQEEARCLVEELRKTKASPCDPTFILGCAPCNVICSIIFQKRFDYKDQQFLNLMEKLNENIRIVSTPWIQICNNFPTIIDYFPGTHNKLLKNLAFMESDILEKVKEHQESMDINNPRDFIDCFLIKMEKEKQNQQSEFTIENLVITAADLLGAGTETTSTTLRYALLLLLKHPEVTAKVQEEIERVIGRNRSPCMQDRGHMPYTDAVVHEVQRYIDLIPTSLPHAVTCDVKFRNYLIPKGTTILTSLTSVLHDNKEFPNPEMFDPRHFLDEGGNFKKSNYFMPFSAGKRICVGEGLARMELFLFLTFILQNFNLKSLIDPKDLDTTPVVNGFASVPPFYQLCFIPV
Cytochrome P450 3A7 (Homo sapiens), sequence (P24462 whole entry, looked up): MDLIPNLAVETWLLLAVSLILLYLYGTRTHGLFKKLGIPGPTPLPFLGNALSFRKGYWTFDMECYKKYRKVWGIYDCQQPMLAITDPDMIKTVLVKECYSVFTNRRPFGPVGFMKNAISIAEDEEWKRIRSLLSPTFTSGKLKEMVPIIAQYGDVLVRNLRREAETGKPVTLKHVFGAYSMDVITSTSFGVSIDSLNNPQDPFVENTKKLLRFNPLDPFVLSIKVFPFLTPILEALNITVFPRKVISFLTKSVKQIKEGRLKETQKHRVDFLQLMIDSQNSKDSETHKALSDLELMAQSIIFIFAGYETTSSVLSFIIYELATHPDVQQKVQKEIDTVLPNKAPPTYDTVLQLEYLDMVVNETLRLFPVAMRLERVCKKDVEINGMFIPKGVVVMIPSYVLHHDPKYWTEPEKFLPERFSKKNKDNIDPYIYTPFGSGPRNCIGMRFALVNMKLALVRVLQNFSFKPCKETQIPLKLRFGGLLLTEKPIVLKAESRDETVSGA
Cytochrome P450 3A4 (Homo sapiens), sequence (P08684 whole entry, looked up): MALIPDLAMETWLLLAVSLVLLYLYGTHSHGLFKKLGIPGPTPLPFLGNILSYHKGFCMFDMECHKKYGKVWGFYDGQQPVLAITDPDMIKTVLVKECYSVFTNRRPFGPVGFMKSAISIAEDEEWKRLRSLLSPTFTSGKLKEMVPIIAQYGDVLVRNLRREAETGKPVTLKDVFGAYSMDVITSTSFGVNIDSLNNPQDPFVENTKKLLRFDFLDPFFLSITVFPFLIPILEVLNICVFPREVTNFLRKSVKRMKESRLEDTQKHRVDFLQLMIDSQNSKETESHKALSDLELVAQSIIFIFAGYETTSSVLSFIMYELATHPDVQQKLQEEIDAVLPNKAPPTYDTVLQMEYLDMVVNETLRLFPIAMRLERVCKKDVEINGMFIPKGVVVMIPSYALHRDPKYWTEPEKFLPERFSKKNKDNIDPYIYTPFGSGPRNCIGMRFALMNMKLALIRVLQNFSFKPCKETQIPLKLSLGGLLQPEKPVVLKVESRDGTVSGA

In the case of `CCOP(=S)(OCC)Oc1nc(Cl)c(Cl)cc1Cl`, the result in assay [1], in assay [4], in assay [5], in [7], in [9] and in assay [10] was inactive. The outcome in assay [11], in [12], in [13], in assay [14], in assay [17] and in assay [18] was inactive. Moreover, the compound was classed as inactive in assay [19] and in assay [20]. Moreover, the half-maximal activity concentration (AC50) in assay [2] was 11.4 µM (active); in [3], 23.8 µM (active); in assay [6], 50 µM (active); in assay [8], 37.2 µM (active); in assay [15], 50 µM (active); in assay [16], 50 µM (active).

For `O=C1C2(Cl)C3(Cl)C4(Cl)C(Cl)(Cl)C5(Cl)C3(Cl)C1(Cl)C5(Cl)C24Cl` (stereo not given), the call in [1], in assay [8], in assay [10], in assay [13] and in assay [20] was inactive. Moreover, the concentration at half-maximal activity (AC50) is 93.5 µM (active) in assay [2]; 26.4 µM (active) in assay [3]; 25.2 µM (active) in [4]; 94.1 µM (active) in assay [5]; 13.2 µM (active) in assay [6]; 22.8 µM (active) in [7]. Moreover, the AC50 in assay [9] was 89.4 µM (active); in assay [11], 95.5 µM (active); in assay [12], 91.3 µM (active); in assay [14] it was 92.4 µM (active); in assay [15] it was 93.5 µM (active); in [16], 20.6 µM (active). The AC50 was 22.9 µM (active) in assay [17], 93.3 µM (active) in [18] and 59 µM (active) in assay [19].

Take `O=c1[nH]c(=O)[nH]c(=O)[nH]1`: the compound was called inactive in [1], in assay [2], in assay [3], in assay [4], in assay [5] and in [6]. Besides, the call in assay [7], in assay [8], in assay [9], in assay [10], in assay [11] and in [12] was inactive. The outcome in [13], in [14], in assay [15], in assay [16], in assay [17] and in assay [18] was inactive. Further, the compound was classed as inactive in assay [19] and in assay [20].

For `O=C(O)C(Cl)(Cl)Cl`, the compound was called inactive in assay [1], in assay [2], in assay [3], in assay [4], in [5] and in assay [6]. Also, the call in assay [7], in assay [8], in assay [9], in assay [10], in assay [11] and in assay [12] was inactive. Also, the compound was classed as inactive in assay [13], in assay [14], in assay [15], in [16], in assay [17] and in assay [18]. In addition, the outcome in [19] and in assay [20] was inactive.

By AC50 is commonly meant the midpoint of the concentration-response curve, whichever way the signal moves.
